Laboratory results: PubChem BioAssay (NCATS)
Results filed as inconclusive are left out. A call without a number means that no potency is given here. Unmarked numbers belong to inactive results. Calls of active or inactive are those of the source. Calls follow the shape of the dose curve; as a rule, active = well fitted curve in the direction sought with a large enough effect; inconclusive = small, poorly fitted or top-dose-only effect, or another doubt; inactive = no such curve, though single readings can be large; an effect the other way counts as inactive or inconclusive.

Key:
JEG-3 = test: Primary qHTS to identify gynecologic anti-cancer compounds using libraries of approved drugs and bioactive compounds (AID 1345084); conditions: Gynecologic cancer cell panel viability, ATPlite luminescence, 48 h; series mostly up to 57.5 µM; also: nearly all actives have a fitted effect of over 55% in size
Outline: (§1)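 48 h compound exposure at 37 C, 5% CO2; five-point qHTS. ATPlite luminescence readout of cell ATP.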

OV90 = test: as above; conditions: Gynecologic cancer cell panel viability, ATPlite luminescence, 48 h; series mostly up to 57.5 µM
Outline: as §1

PA-1 = test: as above; conditions: Gynecologic cancer cell panel viability, ATPlite luminescence, 48 h; series mostly up to 57.5 µM
Outline: as §1

SKOV3 = test: as above; conditions: Gynecologic cancer cell panel viability, ATPlite luminescence, 48 h; series mostly up to 57.5 µM
Outline: as §1

Tov-21-G = test: as above; conditions: Gynecologic cancer cell panel viability, ATPlite luminescence, 48 h; series mostly up to 57.5 µM
Outline: as §1

Tov112D = test: as above; conditions: Gynecologic cancer cell panel viability, ATPlite luminescence, 48 h; series mostly up to 57.5 µM
Outline: as §1

[1] = qHTS assay to identify inhibitors of the type 1 interferon - major histocompatibility complex class I in skeletal muscle: Counter screen cell viability and HiBit confirmation (AID 1347412); conditions: iHSKM muscle cells + IFN-b, HiBiT or CellTiter-Glo, 24 h; for Potency: HiBiT; for activity change, negative = inhibition: Viability, at 45.9 µM (top of the series); as to all read-outs here: nearly all actives have a fitted effect of over 60% in size
Outline: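 HLA-B*08:01–HiBiT knock-in immortalized human myoblasts (C25cl48) stimulated with 4.0 ng/ml human IFN-beta and dosed with compound in a 12-point 1:3 titration (top final 46 uM). After 24 hrs at 37 C, HiBiT lytic luminescence or CellTiter Glo ATP read out.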
Potency is read from the fitted curve at half-maximal effect.

SMILES: Clc1cccc(-n2nnnc2NCc2ccccc2Oc2ccccn2)c1Cl
- Potency (JEG-3): inactive
- Potency (OV90): inactive
- Potency (PA-1): inactive
- Potency (SKOV3): inactive
- Potency (Tov-21-G): inactive
- Potency (Tov112D): inactive

SMILES: Clc1ccc2ncc(-c3cccc(NC4CNC4)n3)n2c1
- Potency (JEG-3): inactive
- Potency (OV90): inactive
- Potency (PA-1): inactive
- Potency (SKOV3): inactive
- Potency (Tov-21-G): inactive
- Potency (Tov112D): inactive

SMILES: CCCn1c(=O)c2[nH]c(-c3cnn(Cc4cccc(C(F)(F)F)c4)c3)nc2n(CC)c1=O
- Potency (JEG-3): inactive
- Potency (OV90): inactive
- Potency (PA-1): inactive
- Potency (SKOV3): inactive
- Potency (Tov-21-G): inactive
- Potency (Tov112D): inactive

SMILES: CNC(=O)c1ccc(-c2cnc3ncc(Cc4ccc5ncccc5c4)n3n2)cc1F
- Potency (JEG-3): inactive
- Potency (OV90): inactive
- Potency (PA-1): inactive
- Potency (SKOV3): inactive
- Potency (Tov-21-G): inactive
- Potency (Tov112D): inactive

SMILES: COc1cc2c(Oc3ccc(NC(=O)C4(C(=O)Nc5ccc(F)cc5)CC4)cc3F)ccnc2cc1OCCCN1CCOCC1
- Potency (JEG-3): inactive
- Potency (OV90): 12.6 µM (active)
- Potency (PA-1): 28.2 µM (active)
- Potency (SKOV3): 22.4 µM (active)
- Potency (Tov-21-G): 15.8 µM (active)
- Potency (Tov112D): 12.6 µM (active)

SMILES: N#Cc1c(O)c2c(-c3ccc(-c4ccccc4O)cc3)csc2[nH]c1=O
- Potency (JEG-3): inactive
- Potency (OV90): inactive
- Potency (PA-1): inactive
- Potency (SKOV3): inactive
- Potency (Tov-21-G): inactive
- Potency (Tov112D): inactive

SMILES: COc1ccc2c(c1)CC[C@@H](CN(C)CC(=O)O)[C@H]2c1ccccc1
- Potency (JEG-3): inactive
- Potency (OV90): inactive
- Potency (PA-1): inactive
- Potency (SKOV3): inactive
- Potency (Tov-21-G): inactive
- Potency (Tov112D): inactive

SMILES: O=C(c1cncc(Br)c1)N1CCC(N2CCCC2)CC1
- Potency (JEG-3): inactive
- Potency (OV90): inactive
- Potency (PA-1): inactive
- Potency (SKOV3): inactive
- Potency (Tov-21-G): inactive
- Potency (Tov112D): inactive

SMILES: CCCCCN(CCC12CC3CC(CC(C3)C1)C2)C(=O)NCCCc1ccncc1
- Potency (JEG-3): inactive
- Potency (OV90): inactive
- Potency (PA-1): inactive
- Potency (SKOV3): inactive
- Potency (Tov-21-G): inactive
- Potency (Tov112D): inactive

SMILES: COc1cc(C)c(Sc2cnc(NC(=O)c3ccc(CNC(C)C(C)C)cc3)s2)cc1C(=O)N1CCN(C(C)=O)CC1 (stereo not drawn)
- Potency (JEG-3): inactive
- Potency (OV90): inactive
- Potency (PA-1): 22.4 µM (active)

SMILES: Cc1ccc(CN2CCNCC2)cc1NC(=O)CNc1ccc(F)c(F)c1
- Potency (JEG-3): inactive
- Potency (OV90): inactive
- Potency (PA-1): inactive
- Potency (SKOV3): inactive
- Potency (Tov-21-G): inactive
- Potency (Tov112D): inactive

SMILES: CNC(=O)c1ccc(N2C(=S)N(c3cnc(C#N)c(C(F)(F)F)c3)C(=O)C23CCC3)cc1F
- Potency (JEG-3): inactive
- Potency (OV90): inactive
- Potency (PA-1): inactive
- Potency (SKOV3): inactive
- Potency (Tov-21-G): inactive
- Potency (Tov112D): inactive

SMILES: C[C@]12CC[C@H](O)CC1=CCC1C2CC[C@]2(C)C(n3cnc4ccccc43)=CCC12 (stereo partly drawn)
- Potency (JEG-3): inactive
- Potency (OV90): inactive
- Potency (PA-1): inactive
- Potency (SKOV3): inactive
- Potency (Tov-21-G): inactive
- Potency (Tov112D): inactive

SMILES: Cc1cc(Nc2ncnc3ccc(-c4ccc(CNCCS(C)(=O)=O)o4)cc23)ccc1Oc1ccn2ncnc2c1
- Potency (JEG-3): inactive
- Potency (OV90): inactive
- Potency (PA-1): inactive
- Potency (SKOV3): inactive
- Potency (Tov-21-G): inactive
- Potency (Tov112D): inactive

SMILES: COc1cc2c(Oc3ccc(-c4cnc(Nc5ccc(F)cc5)n(C)c4=O)cc3F)ccnc2cc1OCCCN1CCOCC1
- Potency (JEG-3): inactive
- Potency (OV90): inactive
- Potency (SKOV3): inactive

SMILES: Nc1ccccc1NC(=O)c1ccc(CNC(=O)OCc2cccnc2)cc1
- Potency (JEG-3): 15.8 µM (active)
- Potency (OV90): 0.631 µM (active)
- Potency (PA-1): 3.16 µM (active)
- Potency (Tov-21-G): 8.91 µM (active)

SMILES: CC(C)c1cc(-c2n[nH]c(=O)n2-c2ccc3c(ccn3C)c2)c(O)cc1O
- Potency (JEG-3): inactive
- Potency (OV90): 2.51 µM (active)
- Potency (PA-1): 0.251 µM (active)
- Potency (Tov-21-G): 0.282 µM (active)
- Potency [1]: 0.0176 µM (active)

SMILES: COc1ccc2c(OCc3nnc4ccc(-c5ccccc5)nn34)ccnc2c1
- Potency (JEG-3): inactive
- Potency (OV90): inactive
- Potency (PA-1): inactive
- Potency (Tov-21-G): inactive
- Potency (Tov112D): inactive

SMILES: CC(C)CC(=O)Nc1n[nH]c2c1CN(C(=O)C1CCN(C)CC1)C2(C)C
- Potency (JEG-3): inactive
- Potency (OV90): 7.94 µM (active)
- Potency (PA-1): 0.447 µM (active)
- Potency (Tov112D): 7.94 µM (active)
- Potency [1]: 0.701 µM (active)
- activity change, negative = inhibition [1]: 10.8%

SMILES: CNC(=O)CN1CCC(Oc2cc3c(Nc4cccc(Cl)c4F)ncnc3cc2OC)CC1
- Potency (JEG-3): inactive
- Potency (OV90): inactive
- Potency (PA-1): inactive
- Potency (SKOV3): 14.1 µM (active)
- Potency (Tov112D): inactive

SMILES: COc1cc2c(NC3CCN(C(C)C)CC3)nc(C3CCCCC3)nc2cc1OCCCN1CCCC1
- Potency (JEG-3): 10 µM (active)
- Potency (OV90): 11.2 µM (active)
- Potency (PA-1): 31.6 µM (active)
- Potency (SKOV3): 12.6 µM (active)
- Potency (Tov112D): 22.4 µM (active)

SMILES: Cc1[nH]nc2ccc(-c3cncc(OC[C@@H](N)Cc4ccccc4)c3)cc12
- Potency (JEG-3): 10 µM (active)
- Potency (OV90): 3.55 µM (active)
- Potency (PA-1): 3.55 µM (active)
- Potency (Tov-21-G): 2.82 µM (active)
- Potency (Tov112D): 2 µM (active)
- Potency [1]: 0.991 µM (active)
- activity change, negative = inhibition [1]: -12.9%

SMILES: O=C(c1ccc(Nc2nccc(-c3cc4ccccc4s3)n2)cc1)N1CCC(N2CCCC2)CC1
- Potency (JEG-3): inactive
- Potency (OV90): inactive
- Potency (SKOV3): 25.1 µM (active)
- Potency (Tov-21-G): 28.2 µM (active)
- Potency (Tov112D): inactive
- Potency [1]: 17.6 µM (active)

SMILES: C=CC(=O)Nc1cccc(Oc2nc(Nc3ccc(N4CCN(C)CC4)cc3)ncc2Cl)c1
- Potency (JEG-3): inactive
- Potency (OV90): inactive
- Potency (PA-1): 8.91 µM (active)
- Potency (SKOV3): 3.16 µM (active)
- Potency (Tov-21-G): 8.91 µM (active)
- Potency (Tov112D): 5.62 µM (active)
- Potency [1]: 22.2 µM (active)

SMILES: CC(C)Nc1cc(C(F)(F)F)cc2nc(NC(=O)c3cccnc3)nn12
- Potency (JEG-3): inactive
- Potency (OV90): inactive
- Potency (SKOV3): inactive
- Potency (Tov-21-G): inactive
